Our source for the inhibition values is PubChem BioAssay AID1578 (Sanford-Burnham Center for Chemical Genomics, 2009).

Several values for one entry are separate records, joined by “and”; a condition that tells them apart may be missing. Equal values may be shown once. In all, about 290,000 compounds went through this assay and about 3,000 (1%) were called active. Cut-off read from the data, not from the text of the source: active = inhibition mostly above about 36% (no sharp cut-off); inactive = mostly below about 34%. Many of the other results were omitted from the sample, so actives are more common in it than they were.

A short description of this test: NOD1 signaling inhibitors, primary screen, cell-based, luminescence, uHTS (AID 1578).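 Note: HEK-293T reporter cells stimulated with the NOD1 agonist gamma-tri-DAP.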 As to conditions: NOD1-driven NF-kB luciferase reporter cells, at 4 µM, stronger effect = higher value.
Turning to `O=S(=O)(Nc1cccc(S(=O)(=O)N2CCCCCC2)c1)c1ccccc1`, the inhibition is -11.7% (inactive). With `Oc1[nH]c2ccccc2c1N=NC(=S)NCC1CCCO1` (configuration not stated), the inhibition is -1% (inactive).

With `COc1ccc(N(C(=O)c2ccco2)C(C(=O)NC2CCCC2)c2cccs2)c(OC)c1` (configuration not stated), the inhibition was -2.6% (inactive). On to `O=[N+]([O-])c1ccc(S(=O)(=O)N/N=C/c2ccco2)cc1`, for which the inhibition was -34.8% (inactive).

`Cc1ccccc1NC(=O)CSc1ccc(-c2cccnc2)nn1`: the inhibition was -33.1% (inactive). Turning to `Cn1c(SCC(=O)NCCc2ccccc2)nnc1-c1ccncc1`, the inhibition is -5.8% (inactive). `CCCc1nn2c(N)c(/C=C3\C=Nc4ccccc43)c(=O)nc2s1`: the inhibition was -56% (inactive) and -14.1% (inactive). As to `CCC(C)(C)c1ccc(OCCCC[n+]2ccccc2)c(C(C)(C)CC)c1`, the inhibition is 11.8% (inactive). As for `C=CCn1c(C)csc1=Nc1ccc(C(=O)O)cc1`, the inhibition is -39.1% (inactive). On to `COCCCNC(c1ccccc1)c1ccncc1` (configuration not stated), for which the inhibition was -23.2% (inactive). Regarding `COc1cc(C(=O)NC2CC(C)(C)Cc3c2cnn3-c2ccccc2)cc(OC)c1OC` (configuration not stated), the inhibition is -14.3% (inactive). Then `CCCCCCCCNc1ncnc2ccccc12`, with 54.9% (inactive). `COC(=O)c1cc(-c2ccc(F)cc2)n(-c2ccccc2)n1`: the inhibition was -3.9% (inactive). For `O=C(Nc1ccc(F)cc1)Nc1nnc(-c2ccncc2)s1`, the inhibition was -10.7% (inactive). For the compound `CCn1c(=O)c(C(=O)NCc2ccccc2)c(O)c2ccccc21`, the inhibition was -12.4% (inactive). With `Cc1[nH]n(-c2ncc(-c3ccccc3)s2)c(=O)c1C(c1ccc(Br)cc1)C(C#N)C#N` (configuration not stated), the inhibition was 32.7% (inactive). On to `O=C(Nc1ccc2c(c1)OCO2)Nc1ccc2c(c1)OCO2`, for which the inhibition is -34.2% (inactive). In the case of `O=C(/C=C/Nc1ccc(F)cc1F)c1ccco1` it was -11.6% (inactive); in that of `Cc1ccc(CCNC(=O)CN(C)S(=O)(=O)c2ccc3c(c2)n(C)c(=O)c(=O)n3C)cc1`, -2.1% (inactive); in that of `N=c1ccn(Cc2ccc(Cl)cc2)cc1`, 30.5% (inactive). Then `O=C(NCCCn1ccnc1)c1ccc(Cl)c(Cl)c1`, with 3.9% (inactive). In the case of `COc1cc2c(cc1OC)C(c1cc(Br)ccc1F)N(C(=O)CCl)CC2` (configuration not stated) it was 37.2% (active); in that of `CN(C)S(=O)(=O)c1cccc(CSc2cccc[n+]2[O-])c1`, -15.4% (inactive). With `CNc1ccc(/C=C2\CSc3ccccc3C2=O)cc1[N+](=O)[O-]`, the inhibition is 73.4% (active). For the compound `Cc1cc(Cl)ccc1C(=O)C1CCCN(C(=O)c2cscn2)C1` (configuration not stated), the inhibition was -13.1% (inactive). In the case of `CCC(=O)c1c(OCc2ccccc2)ccc2c(C)cc(=O)oc12` it was 3.9% (inactive); in that of `O=C(Cn1[nH]c(=O)c2ccccc2c1=O)Nc1cccc(S(=O)(=O)N2CCCCCC2)c1`, 55% (active). For `O=C(COc1ccccc1CNCc1ccccc1)Nc1ccccc1`, the inhibition was -69.5% (inactive). Consider `CCOC(=O)c1c(C)sc2c1N(C(=O)CN(CC)CC)c1cc(Cl)ccc1S2`, for which the inhibition was -0.4% (inactive).

In the case of `O=C(CN1CCc2ccccc2C1)Nc1cc(S(=O)(=O)N2CCOCC2)ccc1N1CCOCC1`, the inhibition was -17.8% (inactive). Regarding `Cc1ccc2ccc3ccc(C)nc3c2n1`, the inhibition was 44.3% (active).

In the case of `CC(C)c1ccc(/C=N/Nc2ccc(C(=O)O)cc2)cc1`, the inhibition was 64.4% (active). `COc1ccc(C=O)cc1OC(=O)N1CCOCC1`: the inhibition was -9.3% (inactive). Then `Cc1nc(=S)c2c([nH]1)-c1ccccc1CC21CCCCC1`, with 104% (active). For `N#CC(c1ccc(Cl)cc1)c1ccc2c(C(F)(F)F)cc(C(F)(F)F)nc2n1` (configuration not stated), the inhibition is 39.5% (inactive). Take `Cc1ccc(C2=NN(C(=O)CCC(=O)O)C(c3cccs3)C2)cc1` (configuration not stated): the inhibition was -4.3% (inactive). Take `COC(=O)C(CCSC)NS(=O)(=O)c1ccc(Cl)cc1` (configuration not stated): the inhibition was -19.4% (inactive). Turning to `COc1ccccc1OC(=O)Cc1cccc2ccccc12`, the inhibition was 63.8% (inactive). In the case of `COC(=O)c1c(NC(=O)C(C)C)sc(C(=O)N2CCOCC2)c1C`, the inhibition was 5.6% (inactive).

Regarding `O=C(O)c1cccc(COc2ccc(CO)cc2Cl)c1`, the inhibition was 99.2% (active).

In the case of `Cc1ccc(NC(=O)CN(C)CC(=O)Nc2c(C)cccc2C)c(Br)c1`, the inhibition was -5.8% (inactive). Turning to `COc1ccc(N=Nc2ccc(O)c3ncccc23)cc1`, the inhibition was 108% (active).

Take `Cc1cccc(-c2nc3c(c(SCC(N)=O)n2)CCCC3)c1`: the inhibition is -10.2% (inactive). Turning to `CCOc1ccccc1NC(=S)NC(=O)C1CCCCC1`, the inhibition was -8% (inactive). Turning to `CCc1nn2c(N)c(/C=C3\C=Nc4ccccc43)c(=O)nc2s1`, the inhibition was -37.5% (inactive) and 2.9% (inactive). Regarding `CC(=O)N/N=C(\C)CCc1ccccc1`, the inhibition is -4.4% (inactive). Consider `CCOc1ccc(N(C)c2ccc(/C=C3/SC(=S)NC3=O)cc2)cc1`, for which the inhibition is 43.6% (inactive). Turning to `O=C(/C=C/c1ccccc1)NC1CCS(=O)(=O)C1` (configuration not stated), the inhibition is -20% (inactive). Turning to `CC(C)N1C(=O)S/C(=C/c2ccc(Sc3nc4ccccc4[nH]3)o2)C1=O`, the inhibition was 50.1% (inactive). In the case of `Oc1ccc(Nc2ncnc3ccccc23)cc1` it was 4.4% (inactive). In the case of `CCCCc1nc2sc3c(SCCN(C)C)ncnc3c2c2c1CCC2`, the inhibition is -4.1% (inactive). For `CCN(CC)c1ccc(N2C(=O)/C(=C\c3cccs3)SC2=S)cc1`, the inhibition is -102% (inactive). For `O=S(=O)(c1ccc(Cl)cc1)n1cnc2ccccc21`, the inhibition is -31.4% (inactive). For `Cc1cccc(C)c1OCc1nnc(SCC(=O)Nc2ccc(N3CCOCC3)cc2)o1`, the inhibition was 17.6% (inactive). Then `COc1cc(/C=C2\C(=O)ON=C2c2ccccc2)cc(Br)c1O`, with 13.8% (inactive); and `NC(=O)c1c(NC(=O)C(=O)NCCCN2CCOCC2)sc2c1CCCC2`, with 6% (inactive); and `COC(=O)c1ccc(CN2C(=O)C(C)N(C(=O)c3c(F)cccc3F)c3ccccc32)cc1` (configuration not stated), with -2.1% (inactive). In the case of `Cc1ccc(NC(=O)c2cncc(Br)c2)c([N+](=O)[O-])c1`, the inhibition is 5.4% (inactive). In the case of `O=C(O)CSc1c2c(nc3cc(C(=O)NCCN4CCOCC4)ccc13)CCC2` it was 91.8% (active).

As for `Cc1nn(C(C)(C)C)c(OC(=O)c2cccs2)c1Sc1ccccc1`, the inhibition was 68.5% (active). In the case of `COc1ccccc1N1CCN(C(=O)C(C)N(c2ccc(C)cc2)S(C)(=O)=O)CC1` (configuration not stated) it was -7.9% (inactive). Consider `COc1cc(CN2CCCCCC2)cc(OC)c1OC`, for which the inhibition is -23% (inactive).

A word on the inhibition: it is the relative decrease from the control value, in per cent.
